# The list is not random: actives were taken first. Their share in the collection is about 0.51%.
# Tat export inh = inhibitors of E. coli Tat protein transport; E. coli MC4100 TorA-mCherry Tat export, fluorescence; actives 0.036% (n = 340,000); inhibition, % at 10 µM;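 active = mean replicate inhibition at least 50% and at least half of replicates individually reaching 50%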;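 note: exported cargo escapes ClpAP degradation while cytoplasmic cargo is degraded and loses fluorescence; 0% = median of neutral control wells and 100% = median of NaSCN control wells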
# phage Ecoli inh = E. coli growth loss with phage present; actives 0.26% (n = 360,000); AID 651602; growth absorbance; inhibition, % at 11.9 µM; in the data active = inhibition above about 11%
# E coli growth-1 = bacterial growth inhibition, counter-screen for AddAB inhibitors | inhibition, % at 11.9 µM | AID 449728 | actives 0.27% (n = 330,000) | E. coli V3065 growth, OD600 absorbance, 18 h;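 active = inhibition above the campaign's mean inhibition across all tested compounds plus 3 SD, cut at about 9.9% in these data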;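 note: uninfected addAB+ strain grown without phage in ampicillin broth; 0% = DMSO wells and 100% = ciprofloxacin 0.95 µg/ml wells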
# E coli growth-2 = blocks Escherichia coli growth. OD600, 23 h; active compounds read low. OD600 absorbance (test concentration not listed). actives 0.21% (n = 330,000). AID 1053175;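 active = OD600 absorbance below the run mean of sample wells minus 3.6 SD, in any replicate, cut at about 0.56 in these data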
# AddAB inh = less growth of phage-infected E. coli with AddAB | E. coli expressing H. pylori AddAB, absorbance growth | actives 0.29% (n = 330,000) | inhibition, % at 11.9 µM; in the data active = inhibition above about 12%;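 note: 0% = vehicle wells of infected cells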
# AddAB conf = growth loss of T4-infected E. coli expressing H. pylori AddAB, confirmed; shares compounds with AddAB inh; actives 64% (n = 880); inhibition, % at 11.9 µM; E. coli V3065 expressing H. pylori AddAB, T4 phage, OD; T4 phage with gene 2 nonsense mutations;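 active = mean inhibition above a set limit taken from the earlier primary screen, cut at about 13% in these data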;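 note: higher means less bacterial growth since AddAB block lets phage replicate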
# RecBCD counter = AddAB counter-screen: growth loss of RecBCD+ E. coli infected with mutant T4 phage; shares compounds with AddAB inh; E. coli V66 + mutant T4 phage, OD growth; inhibition, % at 11.9 µM; actives 73% (n = 880); AID 488955;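 active = mean inhibition above the mean of solvent-only control wells plus 3 SD, cut at about 4% in these data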;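 note: optical density read after an 18 h incubation at 37 °C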
# Bact viability = reduces bacterial viability, AddAB inhibitor counter-screen | inhibition, % at 11.9 µM | shares compounds with AddAB inh | actives 35% (n = 880) | absorbance (AddAB counterscreen) | AID 488956; in the data active = inhibition above about 25%
# Starred values were filed as active, the others as inactive; x = not tested or not shown.
SMILES,Tat export inh,phage Ecoli inh,E coli growth-1,E coli growth-2,AddAB inh,AddAB conf,RecBCD counter,Bact viability
Cc1ccc(Cn2c(N)nc3ccccc32)cc1,-4.4,3.5,2.1,x,5.7,x,x,x
CCOC(=O)C1C2COc3ccc(Cl)cc3C2N2C(=O)c3cc(F)c(F)cc3NC(=O)[C@@]12C (stereo partly specified),x,x,x,0.696,x,x,x,x
COC(=O)c1cc(=O)n(CCc2ccc(OC)cc2)c(=Nc2ccc(F)c(Cl)c2)s1,0.0,2.4,-2.3,0.805,0.5,x,x,x
CC(Sc1nnc(-c2cccs2)n1-c1ccccc1)C(=O)NCc1ccco1 (stereo unspecified),-1.3,-0.3,-3.1,0.714,0.6,x,x,x
CC(=O)NC(c1ccco1)c1cc(F)c2cccnc2c1O (stereo unspecified),-2.0,1.2,0.8,0.685,-2.0,x,x,x
O=c1cc2oc3cc(O)c(O)cc3c(-c3ccccc3O)c-2cc1O,1.0,x,x,0.721,x,x,x,x
COc1ccc(S(=O)(=O)N/N=C\c2ccc([N+](=O)[O-])o2)c(OC)c1,-21.1,9.6,23.8*,x,30.3*,100.2*,8.3*,39.7*
O=C(Cn1ccccc1=S)c1ccc(Cl)c(Cl)c1,x,3.1,3.0,0.624,7.7,x,x,x
S=C(NCc1ccc(Cl)cc1Cl)Nc1ccccc1,6.6,5.0,2.4,0.614,7.3,x,x,x
O=C1c2c(O)ccc(O)c2C(=O)c2c(NCCNCCO)ccc(NCCNCCO)c21,11.4,-0.8,32.1*,0.757,31.4*,52.1*,-2.9,51.3*
CCCCCC(=O)Nc1cccc(C2=NOC3(C2)CC(C(N)=O)N(C(=O)CC)C3)c1 (stereo unspecified),x,x,x,0.716,x,x,x,x
Cc1cc2nc3c(=O)[nH]c(=S)[nH]c3nc2cc1NC(=O)C(F)(F)F,-11.4,9.4,10.3*,0.656,6.7,x,x,x
c1ccc(N2CCN(Cc3ccnc4ccccc34)CC2)cc1,8.1,1.1,-0.1,0.642,-0.9,x,x,x
COc1c(N2CCNC(C)C2)c(F)cc2c(=O)c(C(=O)O)cn(C3CC3)c12 (stereo unspecified),x,x,102.4*,0.061*,99.8*,100.9*,101.1*,102.5*
O=C(Nc1cccc(NC(=O)c2ccc([N+](=O)[O-])o2)c1)c1ccco1,-30.4,10.0,17.2*,0.46*,24.1*,98.6*,10.0*,30.2*
O=C(Nc1cccc(NC(=O)c2ccccc2Cl)c1)c1ccc([N+](=O)[O-])o1,-23.7,9.2,10.7*,x,13.5*,83.8*,5.5*,21.2
COc1ccccc1C(NC(C)=O)c1cc(Cl)c2cccnc2c1O (stereo unspecified),-6.8,3.4,3.5,0.686,-1.1,x,x,x
Oc1c(Cl)cc(CN2CCOCC2)c2cccnc12,5.2,4.3,8.1,0.522*,8.2,x,x,x
NC(=O)C1CC2(CC(c3cccc(NC(=O)COc4ccc(Cl)cc4)c3)=NO2)CN1C(=O)c1ccc(Cl)cc1 (stereo unspecified),x,x,x,0.681,x,x,x,x
O=C(c1ccccc1)c1c2c(cc3sc4ccccc4[n+]13)-c1cccc3cccc-2c13,7.3,7.2,5.5,0.48*,16.4*,89.3*,0.9,19.3
CCOC(=O)C(O)C(O)c1cccc(C(O)C(O)C(=O)OCC)c1 (stereo unspecified),x,x,x,0.703,x,x,x,x
CCn1c(CCc2ccccc2)n[nH]c1=S,-1.7,-2.8,1.6,0.671,1.2,x,x,x
COc1ccc(NC(=O)N(C)CC2Oc3ccc(NS(=O)(=O)c4ccccc4)cc3C(=O)N(C(C)CO)CC2C)cc1 (stereo unspecified),x,x,x,0.715,x,x,x,x
O=C(NCc1nc2ccccc2[nH]1)c1ccc(Cl)c(S(=O)(=O)N2CCCC2)c1,-2.9,10.3,4.7,0.648,15.9*,6.5,4.0*,3.3
CCCCNC(=O)O[C@H]1C[C@@H]2CCN3C(=O)CCC[C@H]([C@H]1CC)[C@H]23,-9.6,2.9,2.3,x,15.2*,-2.2,1.2,-4.0
SMILES,Tat export inh,phage Ecoli inh,E coli growth-1,E coli growth-2,AddAB inh,AddAB conf,RecBCD counter,Bact viability
CCn1cc(C(=O)O)c(=O)c2cc3c(cc21)OCO3,x,x,96.5*,x,97.0*,x,x,x
O=C(NC(Cc1ccc2c(c1)OCO2)C(=O)NC(Cc1ccccc1)C(=O)O)c1ccccc1 (stereo unspecified),-1.5,0.9,93.4*,0.695,97.1*,-2.7,1.2,-1.1
Cc1cccc(-n2ncc3c(N4CCC5(CC4)OCCO5)ncnc32)c1,-3.5,1.8,4.6,0.736,31.6*,3.1,-0.1,-0.6
CC[n+]1ccccc1/C=C1\Sc2ccc(C)cc2N1C,-1.9,0.1,1.6,0.641,1.8,x,x,x
O=C1c2ccccc2C(=O)c2c(Nc3ccc(CCO)cc3)ccc(O)c21,-4.3,-0.6,-4.8,x,-2.4,x,x,x
CC(C)(C)OC(=O)CC1CC=CCC(CC(=O)NC(CO)Cc2ccccc2)C(=O)N2CCCC2COC1=O (stereo unspecified),x,x,x,0.683,x,x,x,x
CCCCCCCCn1c2c(c(=N)c3ccccc31)CCC2,-0.6,7.8,x,0.592,x,x,x,x
O=C(Oc1c(Cl)cc(Cl)c2cccnc12)c1ccco1,-29.7,61.3*,48.0*,0.0555*,49.5*,63.5*,60.3*,57.9*
CCN(CC)C(=O)c1[nH]cnc1C(=O)NC(CC(C)C)C(=O)OC(C)(C)C (stereo unspecified),x,x,x,0.708,x,x,x,x
CCCCC(=O)O[C@H]1CC[C@H]2[C@@H]3CCc4cc(O)ccc4[C@H]3CC[C@]12C,2.9,3.9,-0.9,x,97.0*,2.9,0.1,-1.1
O=C(Nc1ccccc1N1CCCC1)c1ccc([N+](=O)[O-])o1,-9.1,1.7,7.5,0.667,14.0*,23.3*,2.5,6.5
Cc1cc(=O)n(-c2ccc(O)cc2)[nH]1,-3.4,10.8,93.1*,0.541,98.2*,78.4*,7.7*,45.7*
O=C(N/N=C/c1c(O)ccc2ccccc12)c1ccc(Br)o1,-9.6,16.2*,23.3*,x,21.4*,15.2*,17.1*,10.7
CCCOc1ccccc1C=NNc1ccnc(=O)[nH]1,x,x,x,0.513,x,x,x,x
CC(C)CC(NC(=O)c1[nH]cnc1C(=O)Nc1ccc(CNC(=O)OC(C)(C)C)cc1)C(=O)OC(C)(C)C (stereo unspecified),x,x,x,0.664,x,x,x,x
CC(=O)N(/N=C/c1ccc([N+](=O)[O-])o1)c1nc2ccccc2c(=O)n1-c1ccccc1,6.5,5.7,10.8*,x,15.5*,29.4*,3.1,13.0
O=C(COc1ccc([N+](=O)[O-])cc1)NNC(=S)NC(=O)c1ccc(Br)cc1,-13.3,-4.1,95.8*,0.586,98.2*,-2.0,-0.3,3.4
COC(=O)c1cc(=O)n(CCc2ccccc2)c(=Nc2ccc(F)cc2)s1,4.0,2.0,98.5*,0.791,99.2*,0.4,0.7,-2.4
